PLK1 PBD block = qHTS for Inhibitors of PLK1-PDB (polo-like kinase 1 - polo-box domain): Primary Screen. Serine/threonine-protein kinase PLK1 (Homo sapiens), P53350. Plk1 PBD binding of FITC phosphopeptide, fluorescence polarization. Potency, µM, hits mostly inhibitors. 360,000 compounds, 2.8% hits. AID 720504, 2013; also: series mostly up to about 57 µM; nearly all actives have a fitted effect of over 65% in size
Sfp inh = qHTS Assay for Inhibitors of Bacillus subtilis Sfp phosphopantetheinyl transferase (PPTase); 4'-phosphopantetheinyl transferase ffp (Bacillus subtilis), Q9F4F7; Biochemical Sfp PPTase activity, qHTS; Potency, µM, hits mostly inhibitors; 310,000 compounds, 3.5% hits; AID 1490, 2009;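 also: the enzyme is Sfp with the accession as filed and its product quenches rhodamine fluorescence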
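After 15 min at room temperature with compound, 15 nM Sfp received 5 uM rhodamine-CoA plus 12.5 uM BHQ-2-ybbR (50 mM Hepes pH 7.6, 10 mM MgCl2). Rate came from the fluorescence difference over 30 min, ex 525/em 598 nm.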
CCT chaperon mod = High-Throughput Screening for Modulators of Cytosolic Chaperonin Activity. AID 651819, 2012. purified chaperonin ATPase assay, HTRF ADP detection, 30 min. 360,000 compounds, 0.3% hits. activity change, % (concentration not given with the values), hits read low; in the data active = activity change below about -30%
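We incubate TRiC, 40 or 20 nM final, with library compounds at 76 uM and 10 uM ATP for 30 min at 37 °C. ADP formed is detected with Transcreener HTRF reagents after 30 min at room temperature.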
MmCpn inh = Inhibitors of TCP-1 ring complex (TRiC) of Methanococcus maripaludis (MmCpn): qHTS; 330,000 compounds, 0.031% hits; Potency, µM (doses to about 76.9 µM), hits mostly inhibitors; purified Mm-Cpn ATPase, ADP Transcreener TR-FRET; Chaperonin Mm-Cpn (Methanococcus maripaludis); also: nearly all actives have a fitted effect of over 80% in size
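Purified archaeal Mm-CPN (25nM final) preincubated 10 min at 37degC with compound, then 10uM ATP for 30 min at 37degC; ADP measured by HTRF Transcreener TR-FRET; buffer 30 mM TRIS pH 7.4, 100mM KCl, 5mM MgCl2, 1mM DTT.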
G9a inh = qHTS Assay for Inhibitors of Histone Lysine Methyltransferase G9a; G9a H3K9 monomethylation, AlphaScreen, 2 h; Potency, µM (doses to about 102 µM), actives largely listed as inhibitors; 350,000 compounds, 8.8% hits; AID 504332, 2011; also: nearly all actives have a fitted effect of over 75% in size
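Quantitative HTS format: methyltransferase activity on a biotin-tagged H3K9 peptide is measured by AlphaScreen, using a rabbit anti-monomethyl-H3K9 antibody with streptavidin donor and anti-IgG acceptor beads. Final levels are 20 nM enzyme, 500 nM peptide, 20 uM SAM; 2 h RT.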
VDR inh = Inhibitors of the vitamin D receptor (VDR): qHTS; VDR-SRC2-3 peptide fluorescence polarization, 2 h; Potency, µM, most hits filed as inhibitors; 400,000 compounds, 0.93% hits; AID 504847, 2011
Target sequence (P11473 whole entry, looked up): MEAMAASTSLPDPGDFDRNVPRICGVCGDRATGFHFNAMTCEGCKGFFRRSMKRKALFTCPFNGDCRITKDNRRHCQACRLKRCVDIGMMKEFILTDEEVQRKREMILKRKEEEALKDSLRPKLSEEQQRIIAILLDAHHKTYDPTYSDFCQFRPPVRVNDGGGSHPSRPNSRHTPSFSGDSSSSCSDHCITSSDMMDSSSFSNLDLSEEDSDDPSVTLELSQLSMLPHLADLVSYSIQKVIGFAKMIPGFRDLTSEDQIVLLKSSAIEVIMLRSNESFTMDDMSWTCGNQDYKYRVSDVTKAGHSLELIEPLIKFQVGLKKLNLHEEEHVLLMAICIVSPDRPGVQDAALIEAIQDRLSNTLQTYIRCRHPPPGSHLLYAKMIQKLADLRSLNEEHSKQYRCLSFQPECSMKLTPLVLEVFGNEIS
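Inhibition of the VDR/SRC2-3 peptide interaction is quantified by fluorescence polarization. Compounds (23 nl, pintool) incubate with the reagents for 2 hours at ambient room temperature.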
Of the large screens only hits and unclear results are named; the others gave an inactive call. Compounds with a hit are over-represented: about 10% of the library has one in this group of screens. Unless noted, calls follow the shape of the dose curve; as a rule, active = well fitted curve in the direction sought with a large enough effect; inconclusive = small, poorly fitted or top-dose-only effect, or another doubt; inactive = no such curve, though single readings can be large; an effect the other way counts as inactive or inconclusive.

COc1cc(-c2nnc(SCC(=O)N3c4ccccc4Sc4ccccc43)o2)cc(OC)c1OC	none
COc1ccc(C2(CNC(=O)c3cccc([N+](=O)[O-])c3)CCOCC2)cc1OC	PLK1 PBD block 15µM, VDR inh inconclusive
CCSc1ncc(Cl)c(C(=O)N(Cc2ccccc2)c2ccc(OC)cc2)n1	none (no result: PLK1 PBD block, Sfp inh, CCT chaperon mod, MmCpn inh)
Cc1cccc(CN2CCN(C(C)C(=O)NC(C)c3ccccc3)CC2)c1 (configuration not stated)	Sfp inh 63µM, G9a inh 45µM
O=C(O)CSc1c2c(nc3cc(C(=O)Nc4ccc(F)c(Cl)c4)ccc13)CCC2	none (no result: PLK1 PBD block, Sfp inh, CCT chaperon mod, MmCpn inh)
Cc1cc(Br)c2c(c1)=C(c1sc(N3CCCCCC3)nc1O)C(=O)N=2	none
CC1CCN(C(C)C(=O)Nc2ccccc2-c2ccccc2)CC1 (configuration not stated)	G9a inh 32µM
O=S(=O)(Nc1ncnc2sc3c(c12)CCC3)c1ccc2ccccc2c1	PLK1 PBD block 34µM
Cc1ccc(OCCSc2nc3ncnc(N)c3[nH]2)cc1	PLK1 PBD block 9.47µM, VDR inh inconclusive
COc1cc(C(=O)NCC(=O)N/N=C/c2ccc(-c3cccc([N+](=O)[O-])c3)o2)cc(OC)c1OC	G9a inh 10µM
CC1CCN(C(=O)Cn2cc(SCc3ccccc3)c3ccccc32)CC1	none (no result: PLK1 PBD block, Sfp inh, CCT chaperon mod, MmCpn inh)
CCCC(=O)N(c1ccc2oc3c(c2c1)CCCC3)S(=O)(=O)c1cc(C)ccc1C	none (no result: PLK1 PBD block, Sfp inh, CCT chaperon mod, MmCpn inh)
CC(C)OC(=O)CC(=O)c1sc2nc3c(cc2c1N)CN(C)CC3	Sfp inh 45µM, G9a inh inconclusive
O=C(Nc1ccc(C(=O)N2CCN(c3cccc(Cl)c3)CC2)cc1)c1nsc2ccccc12	none (no result: PLK1 PBD block, Sfp inh, CCT chaperon mod, MmCpn inh)
Cc1ccc(C)c2[nH]c(=O)c(CN(CCN3CCCC3)C(=O)Nc3cccc(Cl)c3)cc12	Sfp inh 14µM, G9a inh 28µM
CCCCCC(=O)Nc1sc(C)c(C)c1C#N	PLK1 PBD block 10.6µM, Sfp inh 79.4µM, G9a inh 3.16µM, VDR inh inconclusive
Cc1cc(C)cc(NC(=O)C(CC(C)C)NC(=O)C2CCCCC2)c1 (configuration not stated)	none (no result: PLK1 PBD block, Sfp inh, CCT chaperon mod, MmCpn inh)
COc1cc(/C=C/c2ccccc2)cc(OC)c1	none (no result: Sfp inh, MmCpn inh, G9a inh)
CCOc1cc(C2CC(=O)NC(SCC)=C2C#N)ccc1O (configuration not stated)	G9a inh 50µM
CCCCN(C(=O)C1CC(=O)N(c2ccc3c(c2)OCCO3)C1)c1c(N)n(CC(C)C)c(=O)[nH]c1=O (configuration not stated)	none (no result: Sfp inh)
COc1ccc(CCN2CCCC(CN(C)Cc3cc(Cl)c(O)c(OC)c3)C2)cc1 (configuration not stated)	G9a inh 71µM
C[C@H](N)C(=O)NCC(=O)N[C@H]1CSSC[C@@H](C(=O)O)NC(=O)[C@H](CO)NC(=O)[C@H]([C@@H](C)O)NC(=O)[C@H](Cc2ccccc2)NC(=O)[C@H]([C@@H](C)O)NC(=O)[C@H](CCCCN)NC(=O)[C@H](Cc2c[nH]c3ccccc23)NC(=O)[C@H](Cc2ccccc2)NC(=O)[C@H](Cc2ccccc2)NC(=O)[C@H](CC(N)=O)NC(=O)[C@H](CCCCN)NC1=O	none (no result: PLK1 PBD block, Sfp inh, CCT chaperon mod, MmCpn inh, G9a inh)
COc1ccc(CN2CCN(C(=O)c3cccc4ccccc34)CC2)cc1OC	Sfp inh inconclusive (no result: G9a inh)
